A selection: hits, their analogues and other compounds. The true share with any hit is near 10%.
HPGD block – qHTS Assay for Inhibitors of HPGD (15-Hydroxyprostaglandin Dehydrogenase); Potency, µM, usual class: inhibitors; 15-hydroxyprostaglandin dehydrogenase [NAD(+)] (Homo sapiens), P15428; purified HPGD, NADH fluorescence kinetic, PGE2 substrate; 150,000 compounds, 4.3% hits
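20 nM HPGD preincubated 15 min at room temperature with compound in 50 mM Tris-HCl pH 8, 0.01% Tween 20. Started with 1 mM NAD+ and 30 uM prostaglandin E2; NADH fluorescence (360/450 nm) read 5 times over 30-s intervals, last minus first.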
12-hLO inh – qHTS Assay for Inhibitors of 12-hLO (12-human lipoxygenase). Polyunsaturated fatty acid lipoxygenase ALOX12 (Homo sapiens), P18054. purified 12-hLO, xylenol orange hydroperoxide absorbance. AID 1452, 2008. 150,000 compounds, 0.12% hits. Potency, µM (top dose mostly 57.1 µM), actives largely listed as inhibitors; active = well fitted inhibition curve with a large enough effect; inconclusive = small, poorly fitted or top-dose-only effect; also: nearly all actives have a fitted effect of over 55% in size
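Hydroperoxide formation by human 12-lipoxygenase from 40 uM arachidonic acid was followed colorimetrically via ferric-xylenol orange complex, using the 573/405 nm absorbance ratio. Enzyme concentration was 150 nM, with 30 min reaction at room temperature.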
ALDH1A1 inh – qHTS Assay for Inhibitors of Aldehyde Dehydrogenase 1 (ALDH1A1) | Aldehyde dehydrogenase 1A1 (Homo sapiens), P00352 | Purified ALDH1A1, NADH fluorescence, propionaldehyde substrate | Potency, µM (highest dose often 75.3 µM), usual class: inhibitors | 220,000 compounds, 7.3% hits
Target sequence (P00352 whole entry, looked up): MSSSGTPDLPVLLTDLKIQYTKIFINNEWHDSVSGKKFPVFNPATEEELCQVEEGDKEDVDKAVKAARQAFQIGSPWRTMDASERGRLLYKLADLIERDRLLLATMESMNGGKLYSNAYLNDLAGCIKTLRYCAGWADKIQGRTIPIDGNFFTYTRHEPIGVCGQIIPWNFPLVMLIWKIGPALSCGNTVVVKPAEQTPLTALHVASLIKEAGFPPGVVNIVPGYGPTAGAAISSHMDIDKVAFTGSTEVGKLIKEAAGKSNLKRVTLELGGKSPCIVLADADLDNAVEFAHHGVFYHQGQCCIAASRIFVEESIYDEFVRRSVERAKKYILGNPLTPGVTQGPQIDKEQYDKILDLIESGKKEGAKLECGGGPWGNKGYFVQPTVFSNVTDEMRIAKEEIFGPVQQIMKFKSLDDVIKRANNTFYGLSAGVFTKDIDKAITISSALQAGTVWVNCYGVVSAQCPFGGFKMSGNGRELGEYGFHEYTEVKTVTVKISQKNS
PNC assembly inh – High Content Assay for Compounds that inhibit the Assembly of the Perinucleolar Compartment; PC3M PTB-GFP, PNC prevalence imaging, 16 h; stronger effect = lower value; activity change (PNC), negative = inhibition, % at 10 µM; 140,000 compounds, 3.1% hits;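 active = readout at or below -70, meaning at least 70% loss of cells showing the perinucleolar compartment, a nuclear body marking cancer cells; inconclusive = readout between -30 and a set limit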
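Compounds are pinned in duplicate onto adhered PC3M cells stably expressing GFP-tagged PTB and incubated 16 h at 37 C. Cells are then fixed, nuclei stained with Hoechst, and PNC-positive cells counted.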
LMNA splice mod – qHTS Assay for Modulators of Lamin A Splicing; HeLa LMNA splicing GFP/RFP minigene ratio, 48 h; Potency, µM (doses to about 46.1 µM), actives largely listed as inhibitors; 200,000 compounds, 0.01% hits; AID 1487, 2009; active = well fitted inhibition curve with a large enough effect in the signal ratio, with a control signal flat, not every such curve was filed as active; inconclusive = small, poorly fitted or top-dose-only effect, or effect the other way, or a change in a side signal; the % refers to the signal ratio
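Read-out is the ratio of GFP to DsRed2 object intensity, acquired by 488 nm laser-scanning cytometry on HeLa lamin A-EGFP minigene reporter cells. Compound incubation 48 hrs at 37 °C in Opti-MEM with 2% FBS; DMSO 0.5% final.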
Each line names hits and unclear results; the compound was inactive in the other large screens. Unless noted, calls follow the shape of the dose curve; as a rule, active = well fitted inhibition curve with a large enough effect (not every such curve was filed as active); inconclusive = small, poorly fitted or top-dose-only effect, or another doubt; inactive = no such curve, though single readings can be large or run the other way.

Cc1ccc(N=Nc2c(O)c3ccccc3[nH]c2=O)c(S(=O)(=O)N(C)C)c1	ALDH1A1 inh 14µM (no result: PNC assembly inh, LMNA splice mod)
COc1ccccc1NC(=O)CN1CCN(Cc2ccccc2)CC1	ALDH1A1 inh 10µM, PNC assembly inh -87
NS(=O)(=O)c1ccc(NC(=O)N2c3ccccc3Sc3ccccc32)cc1	12-hLO inh 16µM
COCC(=O)NC1CCN(S(=O)(=O)c2ccc(C(=O)O)cc2)CC1	PNC assembly inh -121.8 (no result: HPGD block)
CC(=O)Nc1nc(SCc2ccc(Cl)cc2Cl)n[nH]1	PNC assembly inh inconclusive
Cc1cc(Nc2ccccc2C(=O)O)nc2nc3ccccc3c(=O)n12	ALDH1A1 inh inconclusive, PNC assembly inh -89.8
Cc1ccc(C)c(NC(=S)NNC(=O)c2csc3c2CCCC3)c1	12-hLO inh inconclusive, ALDH1A1 inh 8.9µM
Cc1ccc(C)c2[nH]c(=O)c(CN(Cc3nnnn3C3CCCCC3)CC3CCCO3)cc12 (configuration not stated)	ALDH1A1 inh 1.78µM
COc1ccc(/C=C/C(=O)OCC(=O)Nc2ccc(Cl)c(S(=O)(=O)N(C)C)c2)cc1OC	HPGD block inconclusive, ALDH1A1 inh inconclusive, PNC assembly inh -110.0
O=C(CSc1nncc2ccccc12)N1CCCCC1	ALDH1A1 inh 10µM (no result: HPGD block, 12-hLO inh, PNC assembly inh, LMNA splice mod)
Cc1cc(C)nc(N/N=C/C=C/c2ccccc2)n1	PNC assembly inh -104
COc1cc(C2CC(C(F)(F)F)n3ncc(C(=O)O)c3N2)cc(OC)c1OC (configuration not stated)	none
COc1ccc(CCNC(=O)NC23CC4CC(CC(C4)C2)C3)cc1	ALDH1A1 inh inconclusive, LMNA splice mod inconclusive
O=c1[nH]ncc(N2CCCCCC2)c1Cl	ALDH1A1 inh 10µM (no result: HPGD block, 12-hLO inh, PNC assembly inh)
CCc1ccccc1N1CC23C=CC(O2)C(C(=O)O)C3C1=O (configuration not stated)	none
Cc1ccc(-c2nnc(SCc3nc4ccccc4[nH]3)n2Cc2ccco2)cc1	ALDH1A1 inh 16µM, LMNA splice mod inconclusive
CCc1ccc(-c2nc(C(N)=O)c3[nH]c(=O)n(-c4ccccc4OC)c3n2)cc1	HPGD block inconclusive, ALDH1A1 inh inconclusive, PNC assembly inh -106
COS(C)(=O)=O	none (no result: PNC assembly inh)
Cc1cc(C(=O)CCl)c(C)n1-c1cccc(S(=O)(=O)N2CCOCC2)c1	ALDH1A1 inh 0.18µM, LMNA splice mod inconclusive (no result: HPGD block, 12-hLO inh, PNC assembly inh)
COc1cccc(/C=C(\C#N)C(=O)Nc2ccc(NC(C)=O)cc2)c1OC	none (no result: HPGD block, 12-hLO inh, ALDH1A1 inh, PNC assembly inh)
O=C(CCN1C(=O)c2ccccc2C1=O)N1CCCCCC1	HPGD block 15.8µM, ALDH1A1 inh 20µM
CCN(CC)S(=O)(=O)c1ccc2oc(C(=O)NCC3COc4ccccc4O3)c(C)c2c1 (configuration not stated)	ALDH1A1 inh 14µM, LMNA splice mod inconclusive
CCNC(=S)N1CCc2ccccc2C1	none (no result: HPGD block, 12-hLO inh, PNC assembly inh)
NC(CSCSCC(N)C(=O)O)C(=O)O (configuration not stated)	none (no result: PNC assembly inh)
O=C(O)Cn1nc(-c2ccccc2)oc1=O	none
Cc1cccc(N2CCN(C(=O)Cc3c(C(=O)O)c(C)cn3C)CC2C)c1 (configuration not stated)	none (no result: HPGD block, 12-hLO inh, ALDH1A1 inh, PNC assembly inh)
O=C1C(=O)N(CC(=O)N2CCCC2)c2ccccc21	ALDH1A1 inh 3.55µM (no result: HPGD block, 12-hLO inh, PNC assembly inh)
COc1cc(O)c(C)c(O)c1	LMNA splice mod inconclusive (no result: PNC assembly inh)
O=C(NCc1ccco1)c1cccc2c1C(=O)N(C1CCCCC1)C2	PNC assembly inh -100.0
O=C(O)C1CC=CCC1C(=O)Nc1ccc(F)c(F)c1 (configuration not stated)	none

Source: PubChem BioAssay (National Center for Advancing Translational Sciences (NCATS))
